# Compound activity as filed in PubChem.
# Pf growth 48h = Primary qHTS for delayed death inhibitors of the malarial parasite plastid, 48 hour incubation | P. falciparum luciferase growth in erythrocytes, 48 h | Potency, µM (top dose mostly 28.7 µM), for the others: top-dose activity change, negative = inhibition, usual class: inhibitors | 310,000 compounds, 5.9% hits | AID 504832, 2011; also: potency is read from the fitted curve at half-maximal effect; % is scaled to controls: 0 for no effect and ±100 for the full control effect
#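 Growth was read as firefly luciferase luminescence after a 48 h, 37 C, 5% CO2 exposure of compounds to reporter-bearing P. falciparum cultures (0.1% parasitemia, 2% hematocrit final) in Albumax-supplemented RPMI 1640.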
# LASV entry inh = qHTS for Inhibitors of binding or entry into cells for Lassa Virus | Lassa virus pseudotype entry inhibition, cell reporter | Potency, µM (series often up to 37.9 µM), for inactives: top-dose activity change, negative = inhibition, actives largely listed as inhibitors | 300,000 compounds, 1.2% hits; calls by dose curve; tested in HEK293 cells; also: potency is read from the fitted curve at half-maximal effect; % is scaled to controls: 0 for no effect and ±100 for the full control effect; nearly all actives have a fitted effect of over 50% in size
# Shiga toxin inh = A qHTS for Small Molecule Inhibitors of Shiga Toxin | Vero cells, Shiga toxin protein synthesis inhibition reporter | inhibition, % at 38.7 µM | 290,000 compounds, 9.2% hits | AID 2315, 2010; in the data active = inhibition mostly above about 28%, no sharp cut-off; inactive = mostly below about 43%; also: 0% is about no effect
# Marburg entry inh = qHTS for inhibitors of binding or entry into cells for Marburg Virus; Marburg virus pseudotyped entry inhibition, cell reporter; Potency, µM (top dose mostly 37.8 µM), for inactives: at the highest dose activity change, negative = inhibition, most hits filed as inhibitors; 300,000 compounds, 1.8% hits; calls by dose curve; tested in HEK293 cells; also: potency is read from the fitted curve at half-maximal effect; % is scaled to controls: 0 for no effect and ±100 for the full control effect
# Cycloheximide cs = Cycloheximide Counterscreen for Small Molecule Inhibitors of Shiga Toxin | 300,000 compounds, 12% hits | max response, % | cell reporter, cycloheximide protein synthesis inhibition counterscreen | AID 2314, 2010; in the data active = max response mostly above about 13%, no sharp cut-off; inactive = mostly below about 14%; also: read at 38.3 µM for the half of the compounds with a filed dose; 0% is about no effect
# Pf growth 96h = Primary qHTS for delayed death inhibitors of the malarial parasite plastid, 96 hour incubation. P. falciparum luciferase reporter growth, 96 h. Potency, µM (titrated, usually from 28.7 µM), inactives show at the highest dose activity change, negative = inhibition, actives largely listed as inhibitors. 320,000 compounds, 6.9% hits. AID 504834, 2011; also: potency is read from the fitted curve at half-maximal effect; % is scaled to controls: 0 for no effect and ±100 for the full control effect
#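 Two-generation exposure (96 h) targets delayed-death phenotype. Reporter parasites carrying integrated firefly luciferase, in red cells at 2% hematocrit and 0.05% parasitemia final, kept at 37 C, 5% CO2; luminescence loss indicates inhibition.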
# * = called active by the depositor; i = inactive; ? = inconclusive; . = no result shown; ! = a repeat was not active; [ ] = remark or other dose. An excerpt weighted towards active compounds, which were near 19% of everything screened. Unless noted, calls follow the shape of the dose curve; as a rule, active = well fitted inhibition curve with a large enough effect; inconclusive = small, poorly fitted or top-dose-only effect, or another doubt; inactive = no such curve, though single readings can be large or run the other way.
SMILES,Pf growth 48h,LASV entry inh,Shiga toxin inh,Marburg entry inh,Cycloheximide cs,Pf growth 96h
COc1ccc2[nH]c3c(c2c1)CCN1C(=O)N([C@@H](C)C(=O)NC2CCCCC2C)C(=O)[C@]31C (stereo not given in full),9.28µM*,.,3.9,.,-1.5,11.7µM*
O=C(CCc1nnc(COc2ccccc2)o1)NC1(c2ccccc2)CC1,9.1%,.,-11.4,.,-2.2,?
CC[C@@]1(O)C(=O)OCc2c1cc1n(c2=O)Cc2cc3c(N)cccc3nc2-1,1.85µM*,.,-6.6,.,-2.3,1.17µM*
CC(=O)N(/N=C1\Sc2ccccc2C1=O)c1cccc(C)c1,?,?,141.6*,-23.4%,58.2*,?
CC1CC1C(=O)OCC(=O)Nc1ncc(Cl)cc1Cl (stereo not given),-19.1%,0.9%,.,2.1%[46.1 µM],.,15.9%
Cc1ccc2c(C)c(C(=O)Nc3nnc(C)s3)oc2c1,21.3%,-8.7%,16.1,8.0%,-2.3,.
CC(C)NC(=O)/C(=C\c1cccc([N+](=O)[O-])c1)NC(=O)c1ccccc1,-1.2%,-25.4%[14.3 µM],38.8,13.3%,-2.1,32.8%
Cc1cc(C)nc(SCc2cc(=O)c(OC(=O)c3cc([N+](=O)[O-])ccc3Cl)co2)n1,-0.8%,-1.6%,-10.2,4.5%,-3.0,344.1%
CCOc1ccc(CCNS(=O)(=O)c2ccc3c(c2)oc(=O)n3C)cc1OCC,-3.4%,.,-6.9,.,5.1,13.1µM*
CCN(CC)C(=O)Cn1cc(/C=C(\C#N)C(=O)N2CCN(c3ccccc3)CC2)c2ccccc21,?,-14.9%,-16.2,?,-0.6,10.4µM*
COCc1c(CCl)cnc(C)c1O,-26.2%,.,47.9*,.,8.1*,9.28µM*
CCn1c(=O)c(C(=O)CN(C)Cc2ccc(F)cc2)c(N)n(Cc2ccccc2)c1=O,?,-33.6%,-13.0,10µM*,-6.8,?
C=C1C(=O)O[C@@H]2C[C@@H](C)[C@@H]3C=CC(=O)[C@@]3(C)[C@@H](OC(=O)CC(=O)O[C@H]3[C@@H]4C(=C)C(=O)O[C@@H]4C[C@@H](C)[C@@H]4C=CC(=O)[C@]43C)[C@H]12,1.04µM*,.,-16.0,.,-11.3,1.31µM*
N/C(=N\OC(=O)CCCOc1ccccc1)c1ccc([N+](=O)[O-])cc1,15.2%,10.1%[46.1 µM],6.6,16.3%[46.1 µM],-6.8,64.9%
O=C(CSc1ccc(-c2ccccn2)nn1)c1ccc(F)cc1,34.3%,12.7%,51.0*,5.0%[46.1 µM],33.2*,-6.9%
Cc1nn(CC(=O)NC(C)c2ccccc2)c(=O)c2cc3occc3n12 (stereo not given),.,7.4%[46.1 µM],.,9.5%[46.1 µM],.,.
CCC(C)n1c(SCC(=O)Nc2cc(C)on2)nc2ccccc2c1=O (stereo not given),?,-11.9%,-16.4,3.98µM*,-1.9,?
Cc1ccc(-c2cc3nc(-c4ccc(Br)cc4)cc(N)n3n2)cc1,-9.7%,0.1%,-8.0,10.0%,0.9,-7.7%
O=c1[nH]ccc2c(S(=O)(=O)N3CCCNCC3)cccc12,.,.,-5.4,.,-4.8,.
COc1ccccc1NC(=O)N(Cc1ccco1)Cc1cc2cccc(C)c2[nH]c1=O,?,-21.4%,-9.7,?,1.1,13.1µM*
O=S(=O)(c1ccc(-c2nc3ccccc3s2)cc1)N1CCCC1,.,7.2%,21.0,17.6%,24.0*,124.0%
Cc1ccc(C(=O)N2CCN3C(=O)c4ccccc4C23c2ccc(Cl)cc2)cc1 (stereo not given),.,?,-20.1,?,-1.7,6.57µM*
O=C(CSc1nnc(-c2ccc(OC(F)F)cc2)o1)N1CCOCC1,80.8%,28.3%,82.4*,2.3%,21.4*,?
Cn1cccc1C(=O)NC(=O)COC(=O)C12CC3CC(CC(O)(C3)C1)C2,.,?,53.4*,?,43.1*,181.2%
N/C(=N\OC(=O)CCC1CCCC1)c1ccccn1,99.7%,2.9%,65.2*,?,51.6*,24.5%
SMILES,Pf growth 48h,LASV entry inh,Shiga toxin inh,Marburg entry inh,Cycloheximide cs,Pf growth 96h
Cc1cc2oc(=O)cc(Cn3ncc(Cl)c(Cl)c3=O)c2cc1Cl,?,?,7.8,?,-1.8,?
O=C(NC1CCN(S(=O)(=O)c2ccccc2)CC1)c1ccccc1,9.6%,.,-11.3,.,10.9,14.7µM*
O=C(CC12CC3CC(CC(C3)C1)C2)NCC(=O)N1CCc2ccccc2C1,.,-3.0%,10.2,10.0%,-1.5,?
CC1CC(C)CN(C(=O)COC(=O)c2c[nH]c3ccccc23)C1 (stereo not given),7.9%,.,.,.,.,26.9%
O=[N+]([O-])c1ccc(OCc2cnc(Cl)s2)cc1,20.9%,.,31.8,.,31.9*,17.6%
C=CCn1c(O)c(/C(C)=N/N2CCCCC2)c(=O)[nH]c1=O,-4.0%,0.6%,75.2*,-0.1%[14.2 µM],38.3,-2.3%
O=C(Nc1cccc(Cl)c1)N1CCN2C(=O)c3ccccc3C12c1ccccc1 (stereo not given),16.5µM*,-20.7%,-7.3,?,-1.4,10.4µM*
CCOC(=O)C(C)Sc1ncc(-c2ccccc2)cn1 (stereo not given),?,27.1%[46.1 µM],70.2*,?,58.0*,-13.4%
CC(=O)N(CN1C(=O)c2ccccc2C1=O)c1cccc(C)c1,-1.3%,15.1%,11.8,17.5%,-1.7,47.1%
CCOc1ccc2nc(SCC(=O)Nc3cc4c(cc3C(C)=O)OCO4)[nH]c2c1,-16.9%,-6.8%,-6.8,-10.0%,-1.1,13.1µM*
Cc1nc(C)c(C(=O)Nc2ccc(Oc3ccccc3)cc2)o1,77.7%,?,25.2*,-15.3%,25.6*,.
CC12CCC(=O)N1C(C(=O)NCCN1C(=O)S/C(=C\c3ccc(F)cc3)C1=O)CS2 (stereo not given),?,0.4%,.,16.0%,.,?
O=P1(O)C=C(c2ccccc2)NC(c2ccccc2)=C1,-9.8%,2.5%,-4.7,-1.8%,-1.8,?
COc1cc(NC(=O)CN2C(=O)NC(C)(CCC(C)C)C2=O)cc(OC)c1 (stereo not given),-15.8%,-17.4%,-13.2,?,-2.5,?
CC(=O)c1ccc(S(=O)(=O)N(C)CC(=O)Nc2cccc(S(=O)(=O)N3CCCC3)c2)cc1,.,9.2%,.,0.6%,.,.
Cc1ccc(C(=O)c2ccccc2C(=O)OCC(=O)N2CCCC2)cc1,.,-7.4%[46.1 µM],.,?,.,.
COc1ccc(CCC2(C)NC(=O)N(C(C)C(=O)N3c4ccccc4CC3C)C2=O)cc1 (stereo not given),13.1µM*,.,.,.,.,?
CN(C)CCCNc1c2c(nc3cc(-c4cccc(F)c4)nn13)CCC2,6.6%,.,13.6,.,8.9,-6.5%
CCOc1ccc(CNC(=O)CCS(=O)(=O)c2ccc3c(c2)oc(=O)n3C)cc1,12.5%,26.9%[46.1 µM],-8.3,.,-10.0,?
CC1CCN(S(=O)(=O)c2cn(CC(=O)Nc3ccc(OC(F)(F)F)cc3)cn2)CC1,-6.3%,.,-4.6,.,-3.4,26.8%
CCOc1c2ccoc2nc2c(OC)c(OC)ccc12,29.4%,.,17.6,.,17.7*,44.2%
CC[C@@]1(O)C(=O)OCc2c1cc1n(c2=O)Cc2cc3c(CN(C)C)c(O)ccc3nc2-1,8.49µM*,.,.,.,.,10.7µM*
C[n+]1c(-c2ccccc2)cc2c(=Cc3ccccc3)c3ccccc3n21,.,7.94µM*,.,?,.,.
CC(C)c1[nH]nc2c1C(c1ccco1)C(C#N)=C(N)O2 (stereo not given),4.3%,.,-8.4,.,-1.2,30.3%
Nc1c(C(=O)O)sc2nc(-c3ccccc3)c3c(c12)CCCC3,3.1%,.,-5.4,.,0.6,?
